Among all 24,000 compounds or so, fewer than 10 were called active. Roughly 9% stayed inconclusive and do not appear here.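 How the source made its calls: active means fluorescent ligand binding to cells raised by more than 40% of the manganese-induced maximum; inconclusive means compound's own fluorescence above 85% of the ligand control signal; inactive means the rest.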 Only a sample is shown.
The compounds below were run against Integrin alpha-4 (Homo sapiens) (UniProt P13612) (assay: increased LDV-FITC ligand binding on VLA-4 – Jurkat cells, flow cytometry, primary screen (AID 528;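 further: 0% = ligand binding without compound and 100% = manganese-stimulated maximal binding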)). Conditions: stronger effect = higher value, screened at 10 µM (by protocol).
Chain of Integrin alpha-4 (Homo sapiens) (P13612 whole entry, looked up): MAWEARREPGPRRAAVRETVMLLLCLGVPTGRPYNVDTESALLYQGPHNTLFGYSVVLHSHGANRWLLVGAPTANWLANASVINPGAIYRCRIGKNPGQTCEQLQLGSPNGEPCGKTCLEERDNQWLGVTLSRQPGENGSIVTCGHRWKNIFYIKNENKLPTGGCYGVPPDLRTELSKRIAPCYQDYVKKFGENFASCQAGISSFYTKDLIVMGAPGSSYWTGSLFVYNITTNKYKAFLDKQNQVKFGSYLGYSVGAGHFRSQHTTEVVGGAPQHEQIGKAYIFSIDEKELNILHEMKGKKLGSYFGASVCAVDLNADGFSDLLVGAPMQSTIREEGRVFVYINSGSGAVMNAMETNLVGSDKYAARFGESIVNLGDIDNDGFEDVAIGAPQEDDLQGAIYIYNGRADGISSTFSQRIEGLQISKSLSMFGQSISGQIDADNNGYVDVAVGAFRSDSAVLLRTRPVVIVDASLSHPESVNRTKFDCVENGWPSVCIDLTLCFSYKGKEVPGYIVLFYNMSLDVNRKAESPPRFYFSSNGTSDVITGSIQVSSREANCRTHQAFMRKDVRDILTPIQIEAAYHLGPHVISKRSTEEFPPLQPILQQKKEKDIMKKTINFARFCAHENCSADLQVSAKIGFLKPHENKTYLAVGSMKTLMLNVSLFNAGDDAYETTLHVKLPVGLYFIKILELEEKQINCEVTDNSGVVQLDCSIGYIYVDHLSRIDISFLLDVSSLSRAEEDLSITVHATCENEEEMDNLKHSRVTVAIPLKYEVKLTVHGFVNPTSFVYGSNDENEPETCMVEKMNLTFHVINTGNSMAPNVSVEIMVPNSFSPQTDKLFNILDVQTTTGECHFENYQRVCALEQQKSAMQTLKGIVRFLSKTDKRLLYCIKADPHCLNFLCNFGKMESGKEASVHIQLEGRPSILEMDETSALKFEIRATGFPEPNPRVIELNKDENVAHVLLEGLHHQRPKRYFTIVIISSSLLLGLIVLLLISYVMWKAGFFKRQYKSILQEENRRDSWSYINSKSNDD

activation, inactive:
CCOC(=O)CSc1nnc(NC(=O)c2cccc(S(=O)(=O)N3CCCCC3)c2)s1 0.5%, CCC(=O)c1ccc(OCC(O)CN2C(=O)NC(C)(C)C2=O)cc1 (stereo unspecified) -4%, Cc1ccc(-c2cc(C(F)(F)F)n3nc(C(=O)N4CCCC4)cc3n2)cc1 -1%, Cc1ccc(CNC(=O)CN2CCN(Cc3ccc(Cl)cc3)C2=O)cc1 -2%, CCn1c(SCC(=O)Nc2ccc3c(c2)OCCO3)nc2c(c1=O)SC(C)C2 (stereo unspecified) -4%, CS(=O)(=O)NCc1ccc(C(=O)NCc2ccccc2)cc1 1%, CCCC(=O)Nc1nnc(CC(=O)OCC)s1 -0.5%, O=C(CC1Oc2ccccc2NC1=O)NCCCN1CCN(Cc2ccccc2)CC1 (stereo unspecified) -1%, CCC1CCCCN1CCNS(=O)(=O)c1ccc2c(c1)CCN2C(C)=O (stereo unspecified) -4%, Cc1oc(-c2cccc(Cl)c2)[n+]([O-])c1C 8%, CCOC(=O)CN1C(=O)C(O)(CC(=O)c2ccccn2)c2ccccc21 (stereo unspecified) 4%, CCOc1ccc(S(=O)(=O)n2ccnc2)c2ccccc12 1%, Cn1c(=O)c2c(nc(N3CCCCCC3)n2CC(=O)c2ccc(Br)cc2)n(C)c1=O -1%, CCOc1ccc(OCC)c(NC(=O)C(NS(=O)(=O)c2ccc3c(c2)oc(=O)n3C)C(C)C)c1 (stereo unspecified) -2%, Cn1cccc1Cc1nnc(SCC(=O)NCc2ccc3c(c2)OCO3)n1CCc1ccccc1 -4%, Cn1c(=O)[nH]c(=O)c2c1nc(CN(Cc1ccccc1)Cc1ccccc1)n2CCN1CCOCC1 -6%, C=CCn1c(=N)n(CC(O)COc2ccc(OC)cc2)c2ccccc21 (stereo unspecified) 0%, CCOc1cc(C(=O)Nc2ncccn2)cc(OCC)c1OCC 11.5%, Cc1nnc(C)n1/N=C/c1ccc(C(C)C)cc1 -4%, N#CCCN1CCN(S(=O)(=O)c2ccc(S(=O)(=O)NC3CC3)cc2)CC1 1%, Cc1nnc(NC(=O)CCC(=O)N2CCC(C)CC2)s1 -0.5%, O=C(CCn1c(=S)[nH]c2ccccc2c1=O)NCCCN1CCCC1=O 5%, CC(=O)c1c(N)n(C)c(=O)n(C)c1=O 9%, CCCn1nnc2sc3c(c2c1=O)CCC(C)C3 (stereo unspecified) 4%, CC1CCCN(C(=O)c2ccc3c(c2)C(=O)N(CCC2=CCCCC2)C3=O)C1 (stereo unspecified) 0%, CCCCC(=O)N(c1ccc(OC)cc1)C1C=CS(=O)(=O)C1 (stereo unspecified) -1%, CCCCn1c(=S)[nH]c2ncccc2c1=O 1%, O=S1(=O)CC(NCc2ccccc2)C(Nc2ccc(Cl)cc2)C1 (stereo unspecified) -8%, CCCCCCn1c(CN2CCCCC2)nc2c1c(=O)n(C)c(=O)n2C -6%, COc1ccccc1C(=O)N1CCN=C1SCc1cccnc1 2%, Cc1ccc(S(=O)(=O)N2C3C=CC(C3)C2C(=O)O)cc1 (stereo unspecified) 5%, COc1cccc(N(C(=O)c2ccn[nH]2)C2(C(=O)Nc3c(C)cccc3C)CCCCC2)c1 3%, CCOC(=O)C1CCN(C(=O)C2CCN(S(=O)(=O)N3CCCC3)CC2)CC1 6%, COc1ccc(-c2nc(CS(=O)CC(=O)NCc3cccnc3)c(C)o2)cc1OC (stereo unspecified) 3%, Cc1noc(C)c1S(=O)(=O)N1CCCC(C(=O)Nc2nccs2)C1 (stereo unspecified) 0%, CCN(CC)S(=O)(=O)N1CCC(C(=O)NC(C)CCc2ccccc2)CC1 (stereo unspecified) 3%, COc1cccc(-n2c(Cc3cc(=O)[nH]c(=O)[nH]3)nnc2SCC(=O)Nc2ccccc2)c1 5%, Cc1cccc(N2C(=O)SC(N(CC(=O)O)c3cccc(C)c3)C2=O)c1 (stereo unspecified) 7%, CCN(Cc1ccccc1)C(=O)CSc1nc(C)cc2c1C(=O)OC2 -9%, CCOc1ccc(CNC(=O)C2CCC(=O)N2C2CCCC2)cc1OC (stereo unspecified) -7%, O=C(CN1CCN(S(=O)(=O)c2ccc(F)cc2)CC1)Nc1ccccc1F -1%, COc1ccc(OC)c(N=Cc2c(O)[nH]c3ccccc23)c1 8%, O=C1c2cccnc2C(=O)N1Cc1cccs1 0%, COc1ccccc1CNC(=O)CCn1c(=O)sc2ccccc21 5%, CSCCC(NC(=O)C1CCC(C)CC1)C(=O)NCc1ccco1 (stereo unspecified) 3%, CC(=O)c1c(C)c[nH]c1C 3%, CCOC(=O)c1cnc(-n2nc(C)cc2C)nc1Nc1cccc(C(C)=O)c1 0%, CCOc1cc(/C=N/n2cnnc2)c(Br)cc1O 9%, CC1CN(C(=O)c2ccc3c(c2)OCO3)OC(c2ccccc2)O1 (stereo unspecified) 4%, CCOC(=O)N1CCN(C(=O)c2n[nH]c(=O)c3ccccc23)CC1 -9%, CCOC(=O)N1CCN(S(=O)(=O)c2cc3c(cc2C)NC(=O)CO3)CC1 -8%, Cc1oc(-c2ccccc2F)nc1CS(=O)(=O)CC(=O)NCCCN(C)C1CCCCC1 -7%, O=C(NCc1cccnc1)c1ccc(CS(=O)(=O)c2ccc(Br)cc2)o1 3%, CCOC(=O)c1ccc(-n2c(C)nc3c(cnn3-c3ccccc3C)c2=O)cc1 -2.3%, CCOc1cc2[nH]c(=O)n(CCC(=O)NCc3ccc(OC)cc3)c(=O)c2cc1OCC 1%, COc1ccccc1NC(=O)CN1CCN(S(=O)(=O)c2ccc(Br)cc2)CC1 1%, O=C(O)CCC(=O)Nc1ccc(N2CCOCC2)cc1 2%, S=C1SCN(CCN2CCOCC2)CN1Cc1ccccc1 -3%, Cc1ccc(S(=O)(=O)NCCN2CCOCC2)cc1C -2%, CN1CCCc2cc(C#N)c(=O)[nH]c21 -3%, CCN1CCN(c2ncnc3c2oc2nc(C)c4c(c23)CC(C)(C)OC4)CC1 9%, CCOc1ccc(NC(=O)CC2NCCNC2=O)cc1 (stereo unspecified) 0.7%, O=C(CN1CCOCC1)N1CCCc2c1c(=O)oc1ccc(OCc3ccccc3)cc21 -5%, Cc1ccc2nc3n(c(=O)c2c1)CCC3 5%, CCOC(=O)Cn1c(N)c(C(=O)OC)sc1=S -9%, CCOc1ccc(/C(O)=C2/C(=O)C(=O)N(Cc3cccnc3)C2c2ccc(N(C)C)cc2)c(C)c1 (stereo unspecified) -4%, CCOC(=O)C1CCN(C(=O)C2CCN(S(=O)(=O)CC)CC2)CC1 0%, Cn1nnnc1SCc1cc(=O)[nH]c2ccccc12 -4%, O=C(CC(NCCN1CCOCC1)C(=O)O)Nc1cccc(Cl)c1 (stereo unspecified) 5%, CC(=O)Nc1cc(C(=O)O)ccc1S(=O)(=O)c1ccc(Cl)cc1 5%, O=C(c1ccc(=O)[nH]c1)N(Cc1ccco1)C1(C(=O)NC2CCCCC2)CCCCC1 8%, COC(=O)c1cc(S(=O)(=O)NC2CCN(Cc3ccccc3)CC2)cn1C 12%, CC(c1ccco1)N(C(=O)c1ccc(S(=O)(=O)N2CCCCC2)cc1)c1ccccn1 (stereo unspecified) -5%, O=C1CC(c2cccc(F)c2)C2=C(CCCC2=O)N1 (stereo unspecified) 0%, Cc1nc(NC(=O)C23CCC(C)(C(=O)O2)C3(C)C)sc1C (stereo unspecified) 2%, CC1Cc2nc(SCC(=O)Nc3ccccc3F)n(C)c(=O)c2S1 (stereo unspecified) -5.7%, Cc1ccc(C)c(NS(=O)(=O)c2cc(Br)cnc2N)c1 -9%, O=C1CC(c2cccc(Br)c2)C2=C(CCCC2=O)N1 (stereo unspecified) -3%, COc1cccc(NC(=O)Cn2cnc3sc(C)c(S(=O)(=O)N4CCN(C)CC4)c3c2=O)c1 1%, CCOC(=O)CSc1nnc(CNC(=O)c2cccs2)n1-c1ccccc1 -4%, O=C1N=C(N2CCOCC2)CS1 5%, C=CCOC(=O)C1=C(C)OC(N)=C(C#N)C1c1ccc(F)cc1 (stereo unspecified) -2.5%, CCOC(=O)c1ccc(Nc2cc(C)nc3nc(C)nn23)cc1 5%, COCCCNC(=O)CCc1nc2cccnc2n1Cc1ccc(OC)cc1 4%, COc1cccc(Oc2ccc(N)cc2)c1 8%, CCCN1CCN(C(=O)Cn2ncc3ccccc32)CC1 5%, Cc1cccc(N2CCN(C(=O)C3CCN(S(=O)(=O)c4cnc[nH]4)CC3)CC2)c1C 0%, COc1cccc(NC(=O)C2CCCN2C(=O)OCc2ccccc2)c1 (stereo unspecified) -5%, CC(=O)c1c(C)[nH]c(C(=O)NCCCN2CCCC2)c1C 1%, COc1cc2[nH]c(=S)n(CCN3CCCCC3C)c(=O)c2cc1OC (stereo unspecified) -3%, Cn1c(=O)cc(OCCCC(=O)N2CCN(c3ccccn3)CC2)c2ccccc21 -10%, Cc1cccn2c(=O)c3cc(C(=O)NCc4ccccn4)n(C)c3nc12 -2%, Cc1nc(SCC(=O)Nc2cc(C)on2)c2c3c(sc2n1)CCCC3 -3.5%, COc1ccc(C(=O)N(CCN2CCOCC2)CC(=O)NC2CCCC2)cc1OC 6.5%, O=C(CN1CCOc2ccccc21)N1CCC(Cc2ccccc2)CC1 -1%, CCOC(=O)CSc1nnc(CNC(=O)Cc2ccccc2)n1-c1ccccc1OC -3%, CC1CCC(NS(=O)(=O)c2ccc3c(c2)n(C)c(=O)c(=O)n3C)CC1 (stereo unspecified) 6%, COc1cc(OC)cc(-c2nc3nc(C)c(CCC(=O)NCc4ccco4)c(C)n3n2)c1 -2.7%, Cc1cc(C)nc(-n2nc(C)cc2NC(=O)c2ccc(Br)o2)n1 1.5%, Cc1nc2ccc(NC(=O)N3CCC(c4ccccc4)C3)cc2nc1C (stereo unspecified) -3%, O=C(CNS(=O)(=O)c1ccc(Br)s1)NCc1ccc2c(c1)OCO2 -4%
